In PubChem BioAssay (NCATS):
Records with an inconclusive call do not appear. Calls of active or inactive are those of the source. Unless noted, calls follow the shape of the dose curve; as a rule, active = well fitted curve in the direction sought with a large enough effect; inconclusive = small, poorly fitted or top-dose-only effect, or another doubt; inactive = no such curve, though single readings can be large; an effect the other way counts as inactive or inconclusive.

What was measured:
[1] = biological target: Peroxisome proliferator-activated receptor alpha (Homo sapiens) (UniProt Q07869); assay: qHTS assay for small molecule agonists of the peroxisome proliferator-activated receptor alpha (PPARalpha) signaling pathway (AID 651778); conditions: PathHunter PPARalpha complementation, chemiluminescence, 6 h; max response: active compounds read high; also: % of control where 0% means no effect
Method in brief: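 Enzyme-fragment complementation assay in which ligand-bound PPARalpha translocates and forms an active enzyme that generates chemiluminescence. Cells were plated overnight, exposed to compound for 6 hr at 37 C, and then given detection reagent for 60 min at room temperature.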

[2] = qHTS assay for small molecule agonists of the antioxidant response element (ARE) signaling pathway measured by Nrf2-dependant transcriptional activity (AID 720636; active = well fitted curve in the direction sought with a large enough effect in the repeat runs; an effect the other way counts as inactive or inconclusive; also: potency is read from the fitted curve at half-maximal effect;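 as to activation: HepG2 cells with an ARE-driven luciferase reporter; % of control where 0% means no effect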)
Method in brief: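 Nrf2-dependent transcription is measured in ARE-luc HepG2 cells: compound is applied for 16 hr at 37 C after a 6 hr attachment period, and luciferase activity is quantified by luminescence using ONE-Glo.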

[3] = qHTS assay for environmental chemicals that activate the Aryl hydrocarbon Receptor (AhR) signaling pathway (AID 651777); conditions: 1A2-DRE human hepatoma cells, luciferase, 24 h; activation: active compounds read high; also: % of control where 0% means no effect; nearly all actives have a fitted effect of over 15% in size
Method in brief: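 Reporter gene assay: hepatoma cells with DRE/CYP1A2-luciferase, 24 hr compound incubation at 37 C, 5% CO2, luminescence after One-Glo (30 min, RT).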

[4] = biological target: Arylsulfatase A (Homo sapiens) (UniProt P15289); assay: qHTS screen for enhancers of Arylsulfatase A (ASA1): LOPAC Validation Assay (AID 720538); conditions: outcome: dose series up to 57.5 µM
Method in brief: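 SV40-transformed skin fibroblasts from an MLD patient (ASA-I179S) were treated with compounds for 48h at 37 degree C, then lysed with 0.5mM pNCS final substrate for 14h at room temperature; NaOH stop, fluorescence read (Ex=525 nm; Em=598 nm).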

[5] = biological target: Tyrosine-protein kinase Yes (Homo sapiens) (UniProt P07947); assay: qHTS for small molecule inhibitors of Yes1 kinase: Primary Screen (AID 686947);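 also: plate controls were DMSO with enzyme for no effect and no-enzyme DMSO wells for full effect; nearly all actives have a fitted effect of over 60% in size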
Method in brief: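 In this qHTS format, inhibition is expressed relative to DMSO controls with enzyme (maximum) and without enzyme (minimum). The 60 min room-temperature reaction uses 0.1 mM ATP, with ADP detected by luminescence.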

[6] = qHTS for small molecule inhibitors of Yes1 kinase: Counter Assay (AID 686950);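 also: no kinase present so only ADP-Glo detection of a fixed ADP amount is tested; luminescence from ADP-Glo reporting ADP in a fixed ATP and ADP mixture; series mostly up to about 77 µM; 0% = DMSO wells with ATP plus ADP and -100% = ATP-only wells without ADP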
Method in brief: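 No kinase present; 0.08 mM ATP + 0.02 mM ADP in 50 mM Tris pH 7.5, 10 mM MgCl2, 150 mM NaCl, 1 mM DTT; 20 min compound preincubation, 60 min RT, ADP-Glo luminescence, normalized to ATP/ADP (max) and ATP-only (min).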

[7] = qHTS for compounds that reverse cellular toxicity of Amyloid beta (A-beta) peptide in yeast: LOPAC Validation Assay (AID 720559);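 also: plate controls were DMSO for no effect and equimolar ferric chloride plus clioquinol rescue for full effect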
Method in brief: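 Yeast cells expressing toxic A-beta were combined with pinned compounds in growth medium and incubated 48 hr at 30 C. Growth was read as absorbance at 600 nm and normalized to DMSO and to an equimolar FeCl3/clioquinol positive control.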

[8] = qHTS for Activators of Parkin Expression: LOPAC Validation Assay (NLuc Reporter) (AID 720572)
Method in brief: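 NLuc signal, read 10 min after reagent and following a prior FLuc read, is normalized to DMSO (0) and positive controls (100%). Cells: neuronal Parkin-promoter coincidence reporter line; compounds tested 7-point, 24 h, 37 C, 5% CO2.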

[9] = qHTS for Activators of Parkin Expression: LOPAC Validation Assay (FLuc Reporter) (AID 720573)
Method in brief: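 Neuronal cell line stably carrying FLuc/NLuc coincidence reporter under Parkin promoter; cells plated 24 h, then compounds added in 7-point dose response for 24 h at 37 C. FLuc luminescence read; normalized to DMSO and positive control (100%).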

Arylsulfatase A (Homo sapiens), sequence (P15289 whole entry, looked up): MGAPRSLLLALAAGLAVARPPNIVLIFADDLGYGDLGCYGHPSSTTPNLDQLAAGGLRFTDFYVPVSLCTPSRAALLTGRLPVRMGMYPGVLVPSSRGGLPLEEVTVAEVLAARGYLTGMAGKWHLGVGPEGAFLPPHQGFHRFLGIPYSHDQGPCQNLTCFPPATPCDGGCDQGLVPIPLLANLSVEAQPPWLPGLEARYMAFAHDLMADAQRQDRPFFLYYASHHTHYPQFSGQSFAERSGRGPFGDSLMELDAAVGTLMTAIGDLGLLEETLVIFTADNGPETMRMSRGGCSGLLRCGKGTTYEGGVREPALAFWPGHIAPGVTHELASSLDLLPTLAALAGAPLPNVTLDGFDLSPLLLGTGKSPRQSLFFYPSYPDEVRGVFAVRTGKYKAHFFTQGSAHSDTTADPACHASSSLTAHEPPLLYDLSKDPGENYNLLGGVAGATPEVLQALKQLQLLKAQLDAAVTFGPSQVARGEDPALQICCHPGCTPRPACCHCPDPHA
Peroxisome proliferator-activated receptor alpha (Homo sapiens), sequence (Q07869 whole entry, looked up, the tested form may be a part): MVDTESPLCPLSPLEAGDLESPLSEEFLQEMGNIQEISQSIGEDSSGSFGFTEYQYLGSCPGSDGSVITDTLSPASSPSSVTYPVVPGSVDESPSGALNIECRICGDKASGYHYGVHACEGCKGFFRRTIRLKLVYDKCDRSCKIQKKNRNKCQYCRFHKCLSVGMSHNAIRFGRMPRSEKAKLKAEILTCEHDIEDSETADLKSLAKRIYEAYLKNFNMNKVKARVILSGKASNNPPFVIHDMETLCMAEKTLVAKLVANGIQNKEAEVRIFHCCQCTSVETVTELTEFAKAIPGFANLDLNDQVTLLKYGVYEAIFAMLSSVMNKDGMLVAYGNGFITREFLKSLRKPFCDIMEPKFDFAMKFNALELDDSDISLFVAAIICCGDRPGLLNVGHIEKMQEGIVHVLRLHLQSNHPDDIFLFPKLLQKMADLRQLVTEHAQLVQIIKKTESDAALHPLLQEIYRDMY
Tyrosine-protein kinase Yes (Homo sapiens), sequence (P07947 whole entry, looked up): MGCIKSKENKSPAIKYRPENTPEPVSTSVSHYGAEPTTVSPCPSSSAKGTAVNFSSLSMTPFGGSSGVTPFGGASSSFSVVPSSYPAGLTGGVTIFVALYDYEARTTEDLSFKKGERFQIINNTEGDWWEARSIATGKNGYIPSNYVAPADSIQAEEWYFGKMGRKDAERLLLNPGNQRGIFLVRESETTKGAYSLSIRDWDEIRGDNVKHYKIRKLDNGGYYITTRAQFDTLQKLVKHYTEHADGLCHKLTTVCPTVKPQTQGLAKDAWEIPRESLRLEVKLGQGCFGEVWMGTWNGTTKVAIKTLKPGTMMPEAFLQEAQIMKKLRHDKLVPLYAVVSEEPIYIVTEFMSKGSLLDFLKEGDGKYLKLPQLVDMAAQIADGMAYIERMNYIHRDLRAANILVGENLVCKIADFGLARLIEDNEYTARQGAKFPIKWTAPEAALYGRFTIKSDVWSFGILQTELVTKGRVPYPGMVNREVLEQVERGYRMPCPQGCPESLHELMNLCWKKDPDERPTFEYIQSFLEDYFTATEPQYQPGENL

O=[N+]([O-])/N=C1\NCCN1Cc1ccc(Cl)nc1
inactive: max response [1] -0.352% | Potency [2]

CCCCCC[C@H]1C(=O)O[C@H](C)[C@H](NC(=O)c2cccc(NC=O)c2O)C(=O)O[C@@H](C)[C@@H]1OC(=O)CC(C)C
inactive: activation [3] -1.12% | Potency [2]

C[C@]12N[C@H](Cc3ccccc31)c1ccccc12
inactive: outcome [4]

Cc1c(C(=O)Nc2cccc(C(F)(F)F)c2)cc(-c2ccccc2)n1CCCN1CCOCC1
inactive: Potency [5] | outcome [6]

CN1C2CCC1CC(OC(=O)c1cc(Cl)cc(Cl)c1)C2 (stereo not given)
inactive: outcome [4] | outcome [7] | outcome [8] | outcome [9]

Nc1c(Cl)c(Cl)c(Cl)c(Cl)c1Cl
inactive: max response [1] -0.704% | Potency [2]

c1ccc2occc2c1
inactive: Potency [2]

O=C1CCCN1CC#CCN1CCCC1
inactive: outcome [4] | outcome [7] | outcome [8] | outcome [9]

[Cl][In]([Cl])[Cl]
active: Potency [2] 42.2 µM

C[C@@H](N)Cc1cnc[nH]1
inactive: outcome [4] | outcome [7] | outcome [8] | outcome [9]

CC(C)NC(C)Cc1ccc(I)cc1 (stereo not given)
inactive: outcome [4] inactive; inhibitor; fitted 0.3013 uM | outcome [7] | outcome [8] | outcome [9]

NC1CC1c1ccccc1 (stereo not given)
inactive: outcome [4] | outcome [7] | outcome [8] | outcome [9]

NC(=O)CN1CC(O)CC1=O (stereo not given)
inactive: outcome [4] | outcome [7] | outcome [8] | outcome [9]

CC(=O)[C@H]1CCC2C3CC[C@H]4C[C@H](O)CC[C@]4(C)C3CC[C@@]21C (stereo not given in full)
inactive: outcome [4] | outcome [7] | outcome [8] | outcome [9]

COc1cc(C(O)CN)ccc1O (stereo not given)
inactive: outcome [4] | outcome [7] | outcome [8] | outcome [9]

C=CCN1CC[C@]23CCCCC2[C@H]1Cc1ccc(O)cc13 (stereo not given in full)
inactive: outcome [4] inactive; inhibitor; fitted 0.0301 uM | outcome [7] | outcome [8] | outcome [9]

Cc1nccc2c1[nH]c1ccccc12
inactive: outcome [4] | outcome [7] | outcome [8] | outcome [9]

O=C(O)[C@@H]1CCN1
inactive: outcome [4] | outcome [7] | outcome [8] | outcome [9]

CN[C@@H]1C[C@@H](c2ccc(Cl)c(Cl)c2)c2ccccc21
inactive: outcome [7] | outcome [8] | outcome [9]

c1ccc(C2(c3ccccc3)CC2C2=NCCN2)cc1 (stereo not given)
inactive: outcome [7] | outcome [8] | outcome [9]

C[C@@H]1O[C@H](C[N+](C)(C)C)C[C@H]1O
inactive: outcome [7] | outcome [8] | outcome [9]

C[N+]1(C)C2CCC1CC(OC(=O)C(CO)c1ccccc1)C2 (stereo not given)
inactive: outcome [4] | outcome [7] | outcome [8] | outcome [9]

CCCCc1ccc(C(=O)O)nc1
inactive: outcome [4] | outcome [7] | outcome [8] | outcome [9]

NCCc1c[nH]c2ccccc12
inactive: outcome [7] | outcome [8] | outcome [9]

Cn1cnc(CCN)c1
inactive: outcome [4] | outcome [7] | outcome [8] | outcome [9]

CNCCc1c[nH]c2ccc(O)cc12
inactive: outcome [4] | outcome [7] | outcome [8] | outcome [9]

Cc1c(C(=O)c2cccc3ccccc23)c2cccc3c2n1[C@H](CN1CCOCC1)CO3
inactive: outcome [7] | outcome [8] | outcome [9]

c1ccc(CCCN2CCN(CCOC(c3ccccc3)c3ccccc3)CC2)cc1
inactive: outcome [4] | outcome [7] | outcome [8] | outcome [9]

C/C=C(/C)C(=O)O[C@H]1C(C)=C2[C@H]([C@@H]1OC(=O)CCCCCCC)[C@@](C)(OC(C)=O)C[C@H](OC(=O)CCC)[C@@]1(O)[C@H]2OC(=O)[C@@]1(C)O
inactive: outcome [4] | outcome [7] | outcome [8] | outcome [9]

CC(=O)NCCc1c[nH]c2ccccc12
inactive: outcome [4] | outcome [7] | outcome [8] | outcome [9]

NCCc1c[nH]c2ccc(O)cc12
inactive: outcome [4] inactive; inhibitor; fitted 4.2562 uM | outcome [7] | outcome [8] | outcome [9]

c1ccc2sc(C3(N4CCCCC4)CCCCC3)cc2c1
inactive: outcome [7] | outcome [8] | outcome [9]

CC[C@@H](C(N)=O)N1CCCC1=O
inactive: outcome [4] | outcome [7] | outcome [8] | outcome [9]

NC1CCc2cc(O)c(O)cc2C1 (stereo not given)
inactive: outcome [4] | outcome [7] | outcome [8] | outcome [9]

NCc1cc(=O)[nH]o1
inactive: outcome [7] | outcome [8] | outcome [9]

S=C(NC1CCCCC1)N1CCC(c2cnc[nH]2)CC1
inactive: outcome [4] | outcome [7] | outcome [8] | outcome [9]

CC1=NN=C(c2ccc(N)cc2)c2cc3c(cc2C1)OCO3
inactive: outcome [4] | outcome [7] | outcome [8] | outcome [9]

CCCN1CCC[C@H](c2cccc(O)c2)C1
inactive: outcome [7] | outcome [8] | outcome [9]

CCCN(CCC)C1CCc2ccc(O)cc2C1 (stereo not given)
inactive: outcome [4] inactive; inhibitor; fitted 0.0338 uM | outcome [7] | outcome [8] | outcome [9]

CC(C)Oc1cccnc1N(C)C1CCN(Cc2ccccc2)CC1
inactive: outcome [4] | outcome [7] | outcome [8] | outcome [9]
